Source: PubChem BioAssay (Tox21)
Several values for one entry are separate records, joined by “and”; a condition that tells them apart may be missing. Equal values may be shown once. Inconclusive results are not listed. Entries that show only a call come without a potency. Some structures have more than one record in an assay (separate samples or runs), and their calls can disagree. Activity calls are given as the source filed them. Calls come from the whole dose curve; as a rule, active = well fitted curve in the direction sought with a large enough effect in the repeat runs; inconclusive = weak or mixed curves; inactive = no such curve, though single readings can be large; an effect the other way counts as inactive or inconclusive.

Assays:
[1] = target: Cytochrome P450 2C19 (Homo sapiens) (UniProt P33261); test: Cytochrome P450 Family 2 Subfamily C Member 19 (CYP2C19) small molecule antagonists: luciferase reporter qHTS assay (AID 1671197); note: nearly all actives have a fitted effect of over 65% in size; note: potency is the fitted concentration of half-maximal effect
Method in brief: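 Luminescent readout of CYP2C19 activity: luciferin product detected 20 min after adding detection reagent. Before that, compound and enzyme-substrate mix preincubated 10 min at room temperature; NADPH-regenerating system started a 1 h, 37C reaction. Ketoconazole as positive control.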

[2] = target: Cytochrome P450 2C9 (Homo sapiens) (UniProt P11712); test: Cytochrome P450 Family 2 Subfamily C Member 9 (CYP2C9) small molecule antagonists: luciferase reporter qHTS assay (AID 1671198); note: nearly all actives have a fitted effect of over 50% in size; note: potency is the fitted concentration of half-maximal effect
Method in brief: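 P450-Glo proluciferin substrate with CYP2C9 enzyme; 10 min RT preincubation, then NADPH regeneration 1 h at 37C; luciferin detection reagent 20 min RT, luminescence in relative luminescence units.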

[3] = target: Voltage-gated inwardly rectifying potassium channel KCNH2 (Homo sapiens) (UniProt Q12809); test: Human Ether-a-go-go-Related Gene (hERG) channel small molecule antagonists: fluorescence cell-based qHTS assay (AID 1671200);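 note: hERG-expressing U2OS cells given a thallium stimulus after FluxOR II dye loading; series mostly up to about 77 µM; nearly all actives have a fitted effect of over 50% in size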
Method in brief: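 Fluorescence at 540 nm emission (480 nm excitation) was recorded kinetically for 2 min at 1-second intervals once the thallium-containing stimulus reached cells previously loaded with FluxOR II dye.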

[4] = target: Cytochrome P450 3A4 (Homo sapiens) (UniProt P08684); test: Cytochrome P450 Family 3 Subfamily A Member 4 (CYP3A4) small molecule antagonists: luciferase reporter qHTS assay (AID 1671201); note: nearly all actives have a fitted effect of over 50% in size; note: potency is the fitted concentration of half-maximal effect
Method in brief: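 qHTS, 1536-well. CYP3A4 + proluciferin substrate, cpd 10 min RT → NADPH regen 1 h RT → detection reagent 20 min → luminescence (RLU). Ketoconazole positive control.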

Voltage-gated inwardly rectifying potassium channel KCNH2 (Homo sapiens), sequence (Q12809 whole entry, looked up): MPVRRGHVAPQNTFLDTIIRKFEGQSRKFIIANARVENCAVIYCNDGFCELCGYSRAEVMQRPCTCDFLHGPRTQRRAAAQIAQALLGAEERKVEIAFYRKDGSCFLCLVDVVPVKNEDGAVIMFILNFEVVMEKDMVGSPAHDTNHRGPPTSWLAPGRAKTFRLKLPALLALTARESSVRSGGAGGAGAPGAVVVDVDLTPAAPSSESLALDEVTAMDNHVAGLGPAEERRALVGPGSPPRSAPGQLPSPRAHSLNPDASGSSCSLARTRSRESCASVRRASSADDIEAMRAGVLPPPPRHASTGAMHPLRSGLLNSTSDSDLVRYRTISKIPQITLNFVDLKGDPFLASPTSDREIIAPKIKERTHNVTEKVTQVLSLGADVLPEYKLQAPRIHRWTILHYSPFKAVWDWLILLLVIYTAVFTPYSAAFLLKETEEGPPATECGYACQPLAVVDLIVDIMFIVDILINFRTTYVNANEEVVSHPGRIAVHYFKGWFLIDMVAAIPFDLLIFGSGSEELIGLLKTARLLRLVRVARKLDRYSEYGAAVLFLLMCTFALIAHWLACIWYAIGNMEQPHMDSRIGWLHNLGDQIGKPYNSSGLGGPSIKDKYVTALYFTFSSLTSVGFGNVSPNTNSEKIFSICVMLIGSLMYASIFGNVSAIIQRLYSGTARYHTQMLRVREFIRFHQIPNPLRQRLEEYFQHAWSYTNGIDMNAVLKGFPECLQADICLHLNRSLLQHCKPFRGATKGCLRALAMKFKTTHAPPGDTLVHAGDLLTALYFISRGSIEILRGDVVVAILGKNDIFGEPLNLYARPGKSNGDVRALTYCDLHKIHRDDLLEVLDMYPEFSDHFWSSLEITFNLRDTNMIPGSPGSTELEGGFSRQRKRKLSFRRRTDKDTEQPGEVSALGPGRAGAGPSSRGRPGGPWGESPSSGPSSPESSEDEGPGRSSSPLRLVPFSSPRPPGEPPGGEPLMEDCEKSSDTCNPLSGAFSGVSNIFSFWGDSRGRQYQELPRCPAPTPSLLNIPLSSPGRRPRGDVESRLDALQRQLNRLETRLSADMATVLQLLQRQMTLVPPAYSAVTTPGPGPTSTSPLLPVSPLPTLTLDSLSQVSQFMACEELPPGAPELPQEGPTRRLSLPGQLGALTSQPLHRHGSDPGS
Cytochrome P450 3A4 (Homo sapiens), sequence (P08684 whole entry, looked up): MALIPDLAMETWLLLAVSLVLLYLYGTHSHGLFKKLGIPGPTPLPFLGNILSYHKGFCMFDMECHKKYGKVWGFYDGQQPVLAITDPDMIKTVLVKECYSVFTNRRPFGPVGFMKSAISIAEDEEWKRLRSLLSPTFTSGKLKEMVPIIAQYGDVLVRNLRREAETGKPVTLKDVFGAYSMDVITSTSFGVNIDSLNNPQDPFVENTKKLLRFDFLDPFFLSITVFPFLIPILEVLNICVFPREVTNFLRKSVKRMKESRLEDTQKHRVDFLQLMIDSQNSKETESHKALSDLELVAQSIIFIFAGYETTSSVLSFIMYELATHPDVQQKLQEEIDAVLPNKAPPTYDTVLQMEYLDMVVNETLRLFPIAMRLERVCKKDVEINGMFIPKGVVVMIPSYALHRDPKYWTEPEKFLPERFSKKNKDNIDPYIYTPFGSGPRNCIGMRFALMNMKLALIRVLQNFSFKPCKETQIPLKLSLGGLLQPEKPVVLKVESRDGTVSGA
Cytochrome P450 2C19 (Homo sapiens), sequence (P33261 whole entry, looked up): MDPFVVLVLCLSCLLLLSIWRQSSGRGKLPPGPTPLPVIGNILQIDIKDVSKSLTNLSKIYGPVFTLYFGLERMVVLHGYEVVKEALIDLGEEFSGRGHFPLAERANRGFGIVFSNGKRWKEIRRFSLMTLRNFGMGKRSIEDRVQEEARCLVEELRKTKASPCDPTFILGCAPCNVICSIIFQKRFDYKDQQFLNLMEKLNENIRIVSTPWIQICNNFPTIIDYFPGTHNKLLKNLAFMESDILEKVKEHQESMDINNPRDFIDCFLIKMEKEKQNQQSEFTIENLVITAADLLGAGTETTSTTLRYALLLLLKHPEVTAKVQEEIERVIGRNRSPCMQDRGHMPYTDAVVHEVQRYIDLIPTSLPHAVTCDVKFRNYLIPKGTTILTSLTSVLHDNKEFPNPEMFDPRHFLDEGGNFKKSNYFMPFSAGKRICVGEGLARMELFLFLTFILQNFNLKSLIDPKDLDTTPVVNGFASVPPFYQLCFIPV
Cytochrome P450 2C9 (Homo sapiens), sequence (P11712 whole entry, looked up): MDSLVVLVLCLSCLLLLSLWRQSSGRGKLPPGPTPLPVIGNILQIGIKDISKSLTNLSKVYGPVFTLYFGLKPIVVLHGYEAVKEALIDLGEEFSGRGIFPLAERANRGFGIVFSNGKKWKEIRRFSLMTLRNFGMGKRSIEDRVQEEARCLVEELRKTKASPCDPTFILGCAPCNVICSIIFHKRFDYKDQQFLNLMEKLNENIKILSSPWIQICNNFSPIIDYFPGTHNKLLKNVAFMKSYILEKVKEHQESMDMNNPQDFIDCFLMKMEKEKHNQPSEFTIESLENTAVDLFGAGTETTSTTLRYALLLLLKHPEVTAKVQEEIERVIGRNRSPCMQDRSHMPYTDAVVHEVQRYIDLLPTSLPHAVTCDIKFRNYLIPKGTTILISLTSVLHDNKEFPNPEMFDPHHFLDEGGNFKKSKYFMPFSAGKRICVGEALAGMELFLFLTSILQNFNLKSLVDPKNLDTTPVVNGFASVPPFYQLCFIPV

Structure (SMILES)	Potency [1]	Potency [2]	Potency [3]	Potency [4]
CC(=O)CCC(C)C	inactive	inactive	inactive	inactive
CCCCNC(=O)NS(=O)(=O)c1ccc(N)cc1	inactive	inactive	inactive	inactive
C=CCOC(=O)CC(C)C	inactive	inactive	inactive	inactive
CCCCCCCCCCCCCC(=O)OC(C)C	inactive	inactive	inactive	inactive
COc1ccccc1NC(=O)CC(C)=O	78.5 µM (active) and inactive	inactive	inactive	63.3 µM (active)
Nc1ccc(N=Nc2ccccc2)c(N)n1	20.1 µM (active) and 28.3 µM (active) and 9.77 µM (active)	20.1 µM (active) and 28.3 µM (active) and 17.4 µM (active)	inactive	
CCCCOCCOCCSC#N	8.4 µM (active) and inactive	inactive	inactive	inactive
